Whole data set: some 39,000 sequences, median “fluorescence intensity (a.u.)” near 4,300, cut for the highest 2% near 39,000. The sample as a whole holds a higher share of the highest values than the screen did.

In this assay the target is T1, OsSMF1 (Oryza sativa, UniProt Q6ZLB0 1-436).
T1 sequence: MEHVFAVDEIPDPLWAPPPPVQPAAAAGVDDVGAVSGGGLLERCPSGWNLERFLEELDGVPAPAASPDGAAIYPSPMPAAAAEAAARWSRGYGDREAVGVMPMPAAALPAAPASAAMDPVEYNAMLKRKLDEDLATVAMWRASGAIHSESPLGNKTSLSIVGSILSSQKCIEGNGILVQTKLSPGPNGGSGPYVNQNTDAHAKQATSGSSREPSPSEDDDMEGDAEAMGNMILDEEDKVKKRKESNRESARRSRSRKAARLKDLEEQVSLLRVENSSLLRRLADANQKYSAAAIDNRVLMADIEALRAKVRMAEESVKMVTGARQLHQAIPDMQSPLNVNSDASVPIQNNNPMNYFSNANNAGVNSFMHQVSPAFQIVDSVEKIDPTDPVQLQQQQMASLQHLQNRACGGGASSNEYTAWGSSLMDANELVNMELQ
In words: protein-binding microarray (RPBM); PBS, 2% BSA, 51.3 ng/ul salmon testes DNA, 50 uM zinc acetate, 200 nM TF, 25 C, 1 h; high values mean tight binding. The note with it: protein: recombinant; tags: N-terminal polyhistidine and DsRed monomer fusion (pET32a); chain copies: 2; label: CyDye5-dUTP incorporated in the synthesized complementary strand; 3' TTTTT single-stranded linker to array surface; dsDNA, one strand shown. Put shortly: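 The binding signal is fluorescence intensity per array feature (arbitrary units). Readings came from an Axon 4000B scanner after a washed, 2% BSA-blocked, double-stranded custom Agilent array had been incubated for 1 h at 25 °C with 200 nM protein and 50 µM zinc acetate. The protein was a Ni–NTA-purified transcription factor fused N-terminally to polyhistidine and DsRed, expressed in E. coli BL21-CodonPlus.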
For “TACGATGAGTCATTTATTGATTATTGTATTAATGTTCCTTCGGAGTCACCTAGTGCAG”, the binding signal is 11500 fluorescence intensity (a.u.).
Then “TATCAAAATCCACTGCAACATTTAATACATACATAGTGAACGGAGTCACCTAGTGCAG”, with 21300 fluorescence intensity (a.u.).
On to “CACGGCATCGGCATCGGCAGCCACGCCTCGCGTGGCACGGCGGAGTCACCTAGTGCAG”, for which the binding signal was 4720 fluorescence intensity (a.u.).
Then “CAACATGCACGTACTACGTGTGCTTGCATTGCATGCATGCCGGAGTCACCTAGTGCAG”, with 4450 fluorescence intensity (a.u.); and “CCCATTGATGCTACAGAGAGTCCACGTCACCCTCGTCTGCCGGAGTCACCTAGTGCAG”, with 42800 fluorescence intensity (a.u.).
Regarding “ACAAGGCAACTACTCCTAGCTAGTAAGCATCAATGCATGGCGGAGTCACCTAGTGCAG”, the binding signal is 4520 fluorescence intensity (a.u.).
Then “GCTCTTGAGAATGTTGCTGAGTTGTCAGCTCTCTCCACCCCGGAGTCACCTAGTGCAG”, with 15700 fluorescence intensity (a.u.).
Then “GCTTCCCGCACGACACCTGTCCACACAAATCTTAGAGCAACGGAGTCACCTAGTGCAG”, with 41400 fluorescence intensity (a.u.); and “AGTGCTAGTCATCACTGTATTAGATTTAGGAATCTCTTCTCGGAGTCACCTAGTGCAG”, with 3600 fluorescence intensity (a.u.); and “TTTGTGCGTGTTACGAGTGACTTGCGTTTATATCCTGCTTCGGAGTCACCTAGTGCAG”, with 6490 fluorescence intensity (a.u.).
To “GCCGTTGTCCGAAGGTTCAGCATATTGCTGACATATTGCCCGGAGTCACCTAGTGCAG” belongs 4940 fluorescence intensity (a.u.); to “TTCCTCCATCTTGACGTGGGACCCACCTGGAGATTCATCTCGGAGTCACCTAGTGCAG”, 4710 fluorescence intensity (a.u.); to “GCGCACACACACACACAGATATATATATATATATATATATCGGAGTCACCTAGTGCAG”, 4200 fluorescence intensity (a.u.).
As for “GCTTTACGTCTTGTGTGGAAGAAAGCGGAAAACTATCCAGCGGAGTCACCTAGTGCAG”, the binding signal is 3540 fluorescence intensity (a.u.).
Then “CATTATACTGTTCATAAACATGAATATCACAACCTGTTCTCGGAGTCACCTAGTGCAG”, with 21100 fluorescence intensity (a.u.); and “GCTTTCAAAGCACTCAATTTTCCAGGTCATAACTGTTTTCCGGAGTCACCTAGTGCAG”, with 5050 fluorescence intensity (a.u.).
To “CCGTCGCCGTCGGCACCGCCGCCGGAGCTCCTCCCTGCTCCGGAGTCACCTAGTGCAG” belongs 3220 fluorescence intensity (a.u.); to “TCACGGCCGCCTCCGCCATCTGCACAACCTCGCCGCCGCCCGGAGTCACCTAGTGCAG”, 65500 fluorescence intensity (a.u.).
Regarding “GCTCTCGCTGACGCTGCCGCTCCGCCTGCCTCCGCCCGCGCGGAGTCACCTAGTGCAG”, the binding signal is 3900 fluorescence intensity (a.u.).
Take “CGCCTCTGCGGTCTCCTTCGTCACCCGCGCGTCAACCAACCGGAGTCACCTAGTGCAG”: the binding signal was 4290 fluorescence intensity (a.u.).
On to “TTGTCCGATGTGGCAGTTGAGTCAGCATGAGACCCACGTACGGAGTCACCTAGTGCAG”, for which the binding signal is 14200 fluorescence intensity (a.u.).
To “GGTTGTTCTAACAAATTGTTTATAAAACAATTTGATTTTGCGGAGTCACCTAGTGCAG” belongs 3570 fluorescence intensity (a.u.).
To “TTGGGGAAAAGTTTTGAGTTTGATTGTCACATCGGATATACGGAGTCACCTAGTGCAG” belongs 53000 fluorescence intensity (a.u.).
To “CAAGCTCATCAACTTCGTTCGGTCCAAGGTGCGTCAGGGTCGGAGTCACCTAGTGCAG” belongs 3180 fluorescence intensity (a.u.); to “ATCGCCCCGCTGACCGCCTCCTCCCGCGGCTGTCCGAGCGCGGAGTCACCTAGTGCAG”, 41300 fluorescence intensity (a.u.).
For the sequence “TCAAATCAAATTGCCACGTAAGCGCCACGTCACTGCCACACGGAGTCACCTAGTGCAG”, the binding signal was 35200 fluorescence intensity (a.u.).
To “GCGTGTGCATCTGCCATGTAATCCAAAATATAGCCATGAACGGAGTCACCTAGTGCAG” belongs 3660 fluorescence intensity (a.u.); to “ATAATCTTCAGAGATCTCCTTGCCTGAAGTGTCTTATGTTCGGAGTCACCTAGTGCAG”, 42500 fluorescence intensity (a.u.).
With “ATAACCGCCCTAATTTACTTTAGCATACGTGGAGTACAAGCGGAGTCACCTAGTGCAG”, the binding signal was 6900 fluorescence intensity (a.u.).
“TATATTCGTGTCATTTAGATACCATACCACATCCTGCTACCGGAGTCACCTAGTGCAG”: the binding signal is 3240 fluorescence intensity (a.u.).
Then “GAACGGTAGAATGATTATTGCTCCTTCAGTTTTCGAGTAACGGAGTCACCTAGTGCAG”, with 3320 fluorescence intensity (a.u.).
Then “GTGCATAAATTTATTAAAATAGAAAATTAATGCAGTGCCACGGAGTCACCTAGTGCAG”, with 4660 fluorescence intensity (a.u.); and “CCGACGAGGACGAGGCGGCGTGGTCGAAGCCGGCGGTCGGCGGAGTCACCTAGTGCAG”, with 42500 fluorescence intensity (a.u.).
Then “CAGATATTATATTACGTAACATCTTCGTCAAGCTTACAATCGGAGTCACCTAGTGCAG”, with 3850 fluorescence intensity (a.u.); and “TCAGTAGTTGCTTCTCGCAACGTCACAGGCTTTAGATGCACGGAGTCACCTAGTGCAG”, with 44200 fluorescence intensity (a.u.).
For “AGCTAGTACCTCACATGCATTCATCTTGCTTGCAATCCGTCGGAGTCACCTAGTGCAG”, the binding signal is 45100 fluorescence intensity (a.u.).
To “ACACTATTAATTGTTTTATTAGGTTTCAGACGTTATTTTGCGGAGTCACCTAGTGCAG” belongs 3150 fluorescence intensity (a.u.); to “CACCTCCCCTTCCCATCCCAACCGGCCAACCCTCCCCACCCGGAGTCACCTAGTGCAG”, 13900 fluorescence intensity (a.u.).
To “GAAGGCGGCGGGGTGGCGAAGTGGCGAGGAGGAGACGGGGCGGAGTCACCTAGTGCAG” belongs 4910 fluorescence intensity (a.u.).
To “GAGAGGGGTGCGCAGTGTGTTGTGGTGGTGCACATGACGGCGGAGTCACCTAGTGCAG” belongs 3510 fluorescence intensity (a.u.); to “GGTAGCTGATACAGGTATGCAGACGAAAGATCACACCTATCGGAGTCACCTAGTGCAG”, 32500 fluorescence intensity (a.u.); to “GCGCGCGCGGCGTTCGGGAGGAAGCGGAAGAGCGCGCCGGCGGAGTCACCTAGTGCAG”, 47000 fluorescence intensity (a.u.).

These data come from article PMC7819943, “Rice protein-binding microarrays: a tool to detect cis-acting elements near promoter regions in rice”.
